# Laboratory results as given in ChEMBL document CHEMBL3988442, “University of Dundee, Small-Polar-MMV Screening Library” (2021).
# The campaign covered roughly 48,000 compounds. About 13,000 (27%) showed an effect of 50% or more. Some of the results follow.
# System: Wolbachia pipientis
# Assay: Anti-Wolbachia Cell-Based Screen
# Type: functional
# Design: scale not given: in the data most compounds retested in dose-response had high values
# Conditions: 5 µM
row,Structure (SMILES),Percent Effect [%]
1,O=C(CN1CCOC(Cn2cccn2)C1)Nc1ccncc1 (configuration not stated),-3.889
2,CCn1ncnc1CN1CCOC(Cc2cccc3ccccc23)C1 (configuration not stated),-5.971
3,CCC[C@@H]1CN(Cc2cnc3c(S(C)(=O)=O)cnn3c2)C[C@H]1N(C)C,-11.35
4,CCN(CC1CCOC1)C(=O)Cn1nnn(-c2cccs2)c1=O (configuration not stated),-8.505
5,CS(=O)(=O)N1CCC2(CC1)c1ccccc1[C@@H](N1CCSCC1)[C@@H]2O,-3.022
6,CN(C)CC1(O)CCN(C(=O)c2cnc(CN3CCCC3)s2)C1 (configuration not stated),-12.27
7,O=C(NCCCN1CCOCC1)C1CCCN(Cc2ccco2)C1 (configuration not stated),1.976
8,Cc1noc(C)c1CNS(=O)(=O)N(C)Cc1ccc(Cl)cc1,-11.55
9,Cn1ccc(CN2CCC(OCc3ccccc3)CC2)cc1=O,85.88
10,N#Cc1cccc(C(=O)NC2CCc3c(ccc(=O)n3CC3CC3)C2)c1 (configuration not stated),110.8
11,O=C1CCC(=O)N1c1nn(Cc2c(F)cccc2Cl)cc1Cl,84.15
12,Cc1noc(C(C)C)c1C(=O)NCC(c1cccs1)N(C)C (configuration not stated),102.8
13,Cc1ncsc1C(=O)N1CCCCC1c1cc2nc(C)c(C)c(O)n2n1 (configuration not stated),146.5
14,CSc1ccc(C(=O)N2CCCC(Nc3ccc(F)cc3)C2)cc1 (configuration not stated),-32.55
15,FC(F)(F)c1ccc2nc([C@H]3CCN(C4CCCCC4)C3)[nH]c2c1,3.029
16,COC(=O)CCNC(=O)c1coc(COc2ccc(F)cc2)n1,-5.567
17,C/C=C(\C)CN1C[C@H](NC(=O)c2cnc(O)cn2)C[C@H]1C(=O)NCC,-10.14
18,CCCn1nc2c(cc1=O)CN(Cc1cc(C)no1)CC2,7.336
19,CCCN1Cc2ccccc2CC1C(=O)NC (configuration not stated),-1.794
20,CCOc1cccc(COC(=O)c2ccc(Cl)cn2)n1,-10.12
21,CN(C)CCO[C@H]1CN(Cc2ccoc2)[C@@H]2COC[C@H]12.O=C(O)C(F)(F)F.O=C(O)C(F)(F)F,-9.926
22,CCC1CN(CC(=O)Nc2cc(C)nn2C)CCO1 (configuration not stated),11.37
23,CC1c2ncc(CNC(=O)C3CC3)n2CCN1Cc1cnn(C)c1.O=C(O)C(F)(F)F.O=C(O)C(F)(F)F (configuration not stated),-12.81
24,CN(C)c1ncc(-c2cc(C(=O)NC(C)(C)CO)n(CC3CC3)c2)cn1,111.9
25,COCCNC(=O)C1CN(Cc2ccsc2)Cc2ccnn2C1 (configuration not stated),3.328
26,Cc1ncc(CNC(=O)CCc2ccccc2F)c(C2CCCN2C)n1 (configuration not stated),94.99

row,Structure (SMILES),Percent Effect [%]
1,O=C(C[C@@H]1COC[C@H]2CN(C(=O)c3cccnc3)C[C@@H]12)N1CCOCC1.O=C(O)C(F)(F)F,132.5
2,CCn1cc(NC(=O)NCC(C)(C)N2CCc3ccccc3C2)cn1,107.6
3,COCCOc1ccc(S(=O)(=O)Nc2cccnc2O)cc1C,-11.72
4,COCCOc1ccc(NC(=O)N2CCCC2c2cccs2)cn1 (configuration not stated),-5.356
5,Cc1cc(CN(C)CCC(O)c2ccccc2)nn1C (configuration not stated),-3.114
6,O=C(N1CCOCC1)N1CC[C@@](O)(c2ccccc2)[C@H]2CCCC[C@@H]21,4.203
7,COc1cc(OC)cc(C(=O)NCC(c2cccn2C)N2CCCC2)c1 (configuration not stated),93.86
8,Cc1nc(N2CCOCC2)nc2c1CN(C(=O)Cc1ccccn1)CC2,6.226
9,CNC(=O)c1ccc(-c2ccc(CNC(=O)COC)cc2)nc1C,125.2
10,CCNC(=O)c1ccnc(N2CCCC(COc3ccccc3C)C2)c1 (configuration not stated),3.224
11,CC(NCc1ccc(OCC(N)=O)cc1)c1ccc2c(c1)CCCC2 (configuration not stated),-9.081
12,Cc1ccc(C(=O)N2CCC(O)(CN3CCc4ccccc4C3)C2)s1 (configuration not stated),99.66
13,O=C(O)c1c(Cl)ncn1-c1ccccc1,76.14
14,Cc1cnn(C2(C(=O)O)CCN(c3ccnc4cc(Cl)ccc34)CC2)c1,-21.78
15,O=C(Cc1cccnc1)N1CCC(OCc2ccccc2)CC1,5.712
16,O=C1COc2cc(C(=O)NS(=O)(=O)c3ccccc3F)ccc2N1,-1.273
17,CN(Cc1cc(Cl)ccc1Cl)Cc1ncnn1C,20.54
18,CCCn1cc(C(=O)NC(C)c2c(C)nn(CC)c2C)c(C)n1 (configuration not stated),107.4
19,CCN1CCc2[nH]nc(C(=O)N3CCCC3C)c2C1.O=C(O)C(F)(F)F (configuration not stated),-0.9609
20,COCC1CCN(S(=O)(=O)N2C[C@@H](C)[C@](O)(C3CC3)C2)CC1,-6.27
21,CC/C(C)=C/CCN1CCN(C)C2(CCNC(=O)CC2)C1 (configuration not stated),-7.249
22,CCC(C(=O)NCc1ccccn1)N(c1cccc(C)c1)S(C)(=O)=O (configuration not stated),1.713
23,Cn1nc(COc2cncnc2)c2c1CCN(Cc1ccccn1)C2.O=C(O)C(F)(F)F,8.456
24,Cn1ccc2ccc(C(=O)N3CCN(C(=O)N4CCOCC4)CC3)cc21,0.8109
25,CC(C)Oc1ncc(C(=O)N2CCC(CC(N)=O)CC2)cc1Cl,-16.32
26,O=S(=O)(NCCCN1CCCC1)c1cc(F)cc(F)c1,-0.6955
